The whole screen tested about 63,000 compounds, of which about 1,100 (1.7%) were called active. The sample as a whole holds a higher share of actives than the screen did. Potency and affinity values are given separately. A number with no mark means an inactive call.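 The calls were made as follows: active = compounds whose percent cytotoxicity in the single-dose primary screen, scaled between solvent and toxic-drug controls, exceeds 50; inactive = the rest.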

The nature of this test: cytotoxicity in KRAS-transformed pancreatic duct cells, primary screen, cell-based, fluorescence, HTS (AID 431).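 Also: 0% = DMSO solvent wells and 100% = doxorubicin-treated wells.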 The settings on record: HPDE-C7K KRASV12 cells, Alamar Blue viability, 48 h; at 10 µM; active compounds read high.
With `CC(=O)Oc1ccc(N2C(=O)CCC2=O)cc1`, the cytotoxicity was -3.8%.
For `CCOCCSC1=C(C#N)C(c2cccs2)C(C(C)=O)=C(C)N1` (configuration not stated), the cytotoxicity is 4.7%.
On to `O=C(NCc1ccccn1)c1cn(CCc2ccccc2)nn1`, for which the cytotoxicity was -5%.
As for `CCCSc1nnc(NC(=O)Nc2ccccc2)s1`, the cytotoxicity was -9.2%.
`COC(=O)c1ccc(C(=O)OC)c(NC(=O)Nc2ccc3c(c2)OCO3)c1`: the cytotoxicity was -0.1%.
Turning to `CCSc1nnc(NC(=O)CSc2nnc(Cc3cccn3C)n2-c2ccc(C)cc2)s1`, the cytotoxicity is 50.6% (active).
As to `Cc1nnc(C)n1/N=C/C=C/c1ccccc1`, the cytotoxicity is -40%.
With `COc1ccc(OC)c(NC(=O)CNC(=O)Cn2cnc3ccccc3c2=O)c1` the figure was 2.3%.
In the case of `O=C(Cc1cn2ccsc2n1)Nc1nc2c(s1)CN(Cc1ccccc1)CC2`, the cytotoxicity was -6.3%.
As to `CS(=O)(=O)c1ccc2nc(NC(=O)CC3CCCC3)sc2c1`, the cytotoxicity is -9%.
In the case of `N#CC(C#N)=c1ccc2c(c1)N1C3=C(CCCC3)CC3CCCCC31N=2` (configuration not stated), the cytotoxicity is 71.7% (active).
The value for `CCn1c(=O)cc(OCC(=O)N2CCN(C(=O)c3ccco3)CC2)c2ccccc21` was -0.6%; that for `CCCCOC(=O)c1ccc(NC(C)=O)cc1` was -20.2%.
Take `COc1cccc(Oc2cnc(N)nc2-c2ccc(OC)cc2O)c1`: the cytotoxicity was 45.2%.
`O=C(OCCN(C1=NS(=O)(=O)c2ccccc21)c1ccc(Cl)cc1)c1ccco1`: the cytotoxicity was -16.8%.
With `O=C(CN1C(=O)CCSc2ccccc21)Nc1ccccc1` the figure was -22.3%.
With `CCOC(=O)CSC1=C(C#N)C(c2ccco2)C(C(=O)OCc2ccccc2)=C(C)N1` (configuration not stated), the cytotoxicity is 61% (active).
Turning to `O=C(COC(=O)c1ccc2c(c1)OCO2)NCc1ccc(Cl)cc1`, the cytotoxicity was 8.3%.
In the case of `O/N=C1/CCCCc2sccc21`, the cytotoxicity is -23.7%.
As for `O=C(C(Cc1ccccc1)n1cccc1)N1CCc2ccccc21` (configuration not stated), the cytotoxicity is -1.9%.
As for `Cc1nc2ccc(NC(=O)N3CCOCC3)cc2s1`, the cytotoxicity was -19.1%.
As for `COC(=O)c1[nH]c2c(c1C)C(=O)CC(c1ccc(C)cc1)C2` (configuration not stated), the cytotoxicity is -3.1%.
The value for `c1ccc(Cn2c(SCc3nc4ccccc4s3)nnc2-c2ccco2)cc1` was 8.5%; that for `CCN1CCN(c2c(Cl)cccc2NC(=O)c2ccc(Br)o2)CC1` was 10%.
The value for `Cn1nc(-c2ccc(Cl)cc2)c2cc(C(=O)N3CCN(c4ccccn4)CC3)sc21` was -7.2%.
Consider `Cc1ccnc(SCCn2c(N3CCC(C)CC3)nc3c2c(=O)[nH]c(=O)n3C)n1`, for which the cytotoxicity was 5.9%.
As for `COc1cccc(Oc2cncnc2-c2ccc(OC)cc2O)c1`, the cytotoxicity is 21.1%.
For `O=C(O)CCC(=O)Nc1ccc(C(=O)OC2CCCCC2)cc1`, the cytotoxicity is -16.9%.
With `COc1ccc(C2=Nn3c(nnc3-c3ccccn3)SC2)cc1OC` the figure was -4.6%; with `CCOc1cc(C(=O)N2CCOCC2)ccc1OCc1ccccc1`, -7.3%; with `O=C(CSc1nc(Nc2ccccc2)nc(N2CCOCC2)n1)N1CCCC1`, 5.4%.
Turning to `CC1CCCCN1S(=O)(=O)c1ccc(NC(=O)c2cccc(-n3cnnn3)c2)cc1` (configuration not stated), the cytotoxicity is 20.3%.
Turning to `CC(O)c1ccc2c(c1)OCCOCCN(C)CCOCCO2` (configuration not stated), the cytotoxicity is -3.4%.
The value for `CCOC(=O)N1CCN(c2cc(NCCC(=O)O)c3c4c(onc24)-c2ccccc2C3=O)CC1` was 61.7% (active).
With `Cc1ccc2[nH]c(=O)c(CN(Cc3ccccc3)Cc3nnnn3C3CCCC3)cc2c1` the figure was 47.8%; with `c1ccc2c(c1)nc(N1CCOCC1)c1c3ccccc3[nH]c21`, -52.3%.
As to `O=C(COc1cc(Cl)ccc1Cl)Nc1nnc(CC(=O)N2CCOCC2)s1`, the cytotoxicity was -20%.
On to `Cc1c(C(=O)OCC2CCCO2)[nH]c2c1C(=O)CC(c1ccc(N(C)C)cc1)C2` (configuration not stated), for which the cytotoxicity is 3.2%.
For `CCn1c(SCC(=O)N2CCCC2)nc2c1c(=O)n(C)c(=O)n2C`, the cytotoxicity is -12.3%.
Consider `COCCn1c(N)c(C(=O)NCc2cccs2)c2nc3ccccc3nc21`, for which the cytotoxicity was 9.2%.
As to `CC(NCCC(c1ccccc1)c1ccccc1)c1ccccc1` (configuration not stated), the cytotoxicity was 90.2% (active).
Take `O=C(O)Cn1cnc2scc(-c3cccs3)c2c1=O`: the cytotoxicity is 6.1%.
For `COc1ccc(C(=O)CSc2nnc(-c3ccoc3C)n2CC2CCCO2)cc1` (configuration not stated), the cytotoxicity is -33%.
As to `CS(=O)(=O)N1CCc2cc(C(=O)O)ccc21`, the cytotoxicity is 8.3%.
With `CC(=O)Nc1ccc(OC(F)(F)C(F)C(F)(F)F)c(NC(C)=O)c1` (configuration not stated), the cytotoxicity is -5.3%.
Consider `O=C1NC2(CCCC2)N=C1c1ccc(Cl)cc1`, for which the cytotoxicity was -2.2%.
With `Cc1ccc(O)c(N=CC2=C(O)c3ccccc3C2=O)c1` the figure was 52.6% (active); with `c1cc(CNc2ccc3c(c2)OCO3)ccn1`, -0.7%.
Take `COc1ccc(CNC(=O)c2cc(-c3ccco3)on2)cc1`: the cytotoxicity is -5.9%.
For the molecule `Cc1oc(-c2ccc(F)cc2)cc1-c1nn2c(-c3ccco3)nnc2s1`, the cytotoxicity is -11.2%.
With `COc1ccccc1CN(Cc1ccco1)S(=O)(=O)c1ccc(-n2cnnn2)c(OC)c1` the figure was 20.8%; with `COc1ccc(S(=O)(=O)n2nc(OC(=O)c3ccc(C)cc3)cc2N)cc1`, -7.7%.
The value for `CC1CN(c2nnnn2-c2ccccc2)CC(C)O1` (configuration not stated) was -6.4%; that for `COc1cccc(Oc2cn[nH]c2-c2ccc(OC)cc2O)c1` was 80.7% (active); that for `C=CCNC(=O)c1ccccc1NS(=O)(=O)c1ccc(SC)cc1` was 26.3%.
As for `CC(=O)OCC1OC(n2ccc(=O)[nH]c2=O)C(O)C1O` (configuration not stated), the cytotoxicity was 0.8%.
The value for `Cc1c(C)c2cc(Cl)c(OCc3nn[nH]n3)cc2oc1=O` was -12%; that for `COc1ccccc1-c1cn(S(=O)(=O)c2ccc(F)cc2)nc1N` was 2%.
Take `COc1cc(C2Nc3cccc4cccc(c34)N2)ccc1OC(C)=O`: the cytotoxicity was 50.8% (active).
Consider `Cn1c(N)c(C(=O)CSc2nc3ccccc3n2-c2ccccc2)c(=O)n(C)c1=O`, for which the cytotoxicity is 103% (active).
As to `CC(=O)c1c(C)[nH]c(C(=O)N2CCc3ccccc32)c1C`, the cytotoxicity was 10.3%.
With `CN(C)CCCN1c2ccccc2CCc2ccc(Cl)cc21` the figure was 47.6%; with `CN(C)c1oc(-c2ccc(OCc3ccccc3)cc2)nc1C#N`, -8.5%; with `CCOC(=O)Cc1cc(=O)n(-c2nc3ccccc3s2)[nH]1`, 79.8% (active).
For the molecule `O=C(CSc1nnc(-c2ccc(O)cc2)n1Cc1ccco1)c1cccs1`, the cytotoxicity is 2.5%.
`O=C1NC(c2ccccc2)(C(F)(F)F)SC2=NCCCN12` (configuration not stated): the cytotoxicity was 6.7%.
Consider `COCCCn1cnc2c(c1=O)c1nc3ccccc3nc1n2-c1ccc(C)cc1`, for which the cytotoxicity was -9.5%.
Regarding `COc1ccccc1NC(=O)Nc1c(C)n(C)n(-c2ccccc2)c1=O`, the cytotoxicity was -1.8%.
With `O=C(c1ccc(F)cc1)N(Cc1ccccc1)C1CCS(=O)(=O)C1` (configuration not stated), the cytotoxicity is -7.8%.
For `CCCc1nc(NCc2ccco2)c(C#N)c2c1COC(C)(C)C2`, the cytotoxicity is 1.1%.
The value for `CCCCOCCCNC(=O)COc1ccccc1` was -4%; that for `COc1ccc2c(c1)CCc1c(C(=O)Nc3ccn(Cc4ccc(C)cc4)n3)noc1-2` was -1.5%; that for `C=CCn1c2ccccc2c2nnc(SCCCn3c(=O)[nH]c4ccccc43)nc21` was 68.6% (active).
Regarding `CCOC(=O)c1oc2ccc(Br)cc2c1CSc1nnc(C)s1`, the cytotoxicity was -7.5%.
For `COc1ccccc1C(=O)N1CCN(c2cccc(Cl)c2)CC1`, the cytotoxicity is 31.3%.
`COc1cc(C2CC(=O)C=C(O)C2)cc(OC)c1OC` (configuration not stated): the cytotoxicity was -10%.
On to `O=C1CC(O)(C(F)F)Oc2ccc3ccccc3c21` (configuration not stated), for which the cytotoxicity was -1.2%.
Regarding `O=C(CSc1ncnc2sc3c(c12)CCCCC3)NCc1ccco1`, the cytotoxicity is 1.1%.
As to `O=C(NCc1ccc2c(c1)OCO2)c1cccc(Cl)c1`, the cytotoxicity was 3.6%.
As for `CCOC(=O)c1sc2nc(N3CCCC3)c3c(c2c1N)CC(C)(C)OC3`, the cytotoxicity is -3%.
Regarding `CC(=O)N1CCN(c2ccc(Nc3ncnc4c3oc3ccccc34)cc2)CC1`, the cytotoxicity is 19.3%.
Regarding `COc1cc(S(=O)(=O)N2CCN(c3ccccc3F)CC2)ccc1Cl`, the cytotoxicity was 24%.
Consider `COc1ccc(CNc2ccc(-c3ccc(OC)cc3)nn2)cc1`, for which the cytotoxicity was 59.4% (active).
As to `CCOc1ccccc1Nc1nnc(SCc2ccc(C(=O)OC)o2)s1`, the cytotoxicity was 57.3% (active).
For `COc1ccc(-c2[nH]c(-c3ccc(F)cc3)nc2SCC(=O)NCc2ccco2)cc1OC`, the cytotoxicity is 6.3%.
For `Cc1ccccc1S(=O)(=O)Cc1ccc(C(=O)N2CCN(c3ccc(F)cc3)CC2)o1`, the cytotoxicity was 3.3%.
On to `CCOC(=O)C1CCN(c2nc3ccccc3nc2C(C#N)C(=O)OC(C)C)CC1` (configuration not stated), for which the cytotoxicity was 62.8% (active).
For the molecule `CCOCCCNS(=O)(=O)c1ccc2c(c1)OCCO2`, the cytotoxicity was 11.2%.
With `Cc1cccc(OCC(O)Cn2c(NCCCOC(C)C)nc3c2c(=O)[nH]c(=O)n3C)c1` (configuration not stated) the figure was -8%; with `COc1ccc(C(=O)N2CCOCC2)cc1Br`, -1%; with `c1ccc(-c2nc(-n3ccnc3)nc(-n3ccnc3)n2)cc1`, 19.8%.
With `CC(C)N(C(=O)COc1ccc(Br)cc1Cl)C(C)C`, the cytotoxicity is -4.2%.
The value for `CCOC(=O)C1=C(CSc2nc(C)ccc2C#N)OC(N)=C(C#N)C1c1cccc(OC)c1OC` (configuration not stated) was 57.6% (active); that for `COc1cc(O)c(NC(C)=O)c2nonc12` was 1.5%.
In the case of `CC(C)(C)c1cc(CN2CCN(CCO)CC2)cc(C(C)(C)C)c1O`, the cytotoxicity is -4.4%.
With `CCOc1ccc(Cn2c(=O)oc3ccc(C)cc32)cc1OC` the figure was -2.4%.
For `Cc1cc(C(=O)NCCCN2CCN(C3CCCCC3)CC2)n(-c2ccccc2)n1`, the cytotoxicity was -1%.
The value for `c1ccc2c(c1)[nH]c1c(N3CCOCC3)ncnc12` was -3.2%.
The value for `COc1ccc(OC)c(NC(=O)c2cc3n(n2)C(C(F)(F)F)CC(c2ccc4c(c2)OCO4)N3)c1` (configuration not stated) was 42.4%.
`CCOc1ccc2[nH]c(=O)c(CN(CCOC)C(=O)N3CCOCC3)cc2c1`: the cytotoxicity was 5.7%.
As for `CCOC(=O)N1CCC(N2CCN(S(=O)(=O)CC)CC2)CC1`, the cytotoxicity is 3.6%.
As to `Cc1ccc2[nH]c3c(c2c1)CN(C(=O)CN1CCCc2ccccc21)CC3`, the cytotoxicity was 54.4% (active).

For the origin of these results see PubChem BioAssay AID431 (Sanford-Burnham Center for Chemical Genomics, 2006).
